PubChem BioAssay AID2540 (Sanford-Burnham Center for Chemical Genomics, 2010)
Hit rate of the full screen: of about 330,000 compounds, about 4,100 (1.2%) were called active. The entries come from a sample that favours actives as a whole. A number with no mark means an inactive call. No stated cut-off is given here; in the data, active means inhibition above about 50%; inactive means the rest.

These compounds were tested against Sentrin-specific protease 8 (Homo sapiens) (UniProt Q96LD8) (assay: blockers of human SENP8 peptidase activity – biochemical, luminescence, primary screen (AID 2540)). Conditions: purified SENP8, Z-RLRGG-aminoluciferin cleavage, at 10 µM, stronger effect = higher value.
Sequence of Sentrin-specific protease 8 (Homo sapiens) (Q96LD8 whole entry, looked up): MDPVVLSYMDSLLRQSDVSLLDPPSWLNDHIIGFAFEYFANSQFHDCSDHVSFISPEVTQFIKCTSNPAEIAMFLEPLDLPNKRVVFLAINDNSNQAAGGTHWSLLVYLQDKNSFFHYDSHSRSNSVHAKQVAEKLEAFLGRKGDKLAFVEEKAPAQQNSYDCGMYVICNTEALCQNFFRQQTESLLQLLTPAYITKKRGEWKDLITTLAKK

| SMILES | inhibition |
| --- | --- |
| CCOC(=O)C1CCCN(C(=O)COc2ccc(N(C)S(=O)(=O)c3ccc(C)cc3)cc2)C1 (configuration not stated) | -0.395% |
| O=C(COC(=O)c1ccccn1)NNC(=O)c1ccc(Br)cc1 | 0.814% |
| NC(=O)c1ccc(Nc2ccc3c(c2)CCC3)c([N+](=O)[O-])c1 | -12.7% |
| CC1CN(S(=O)(=O)c2ccc(C(=O)Nc3sccc3C(N)=O)cc2)CC(C)O1 (configuration not stated) | -3.19% |
| O=C(NCCc1ccc(Cl)cc1Cl)c1cc([N+](=O)[O-])c[nH]c1=O | 4.55% |
| N#CCCN(C(=O)COC(=O)c1ccc2c(c1)OCCO2)c1ccccc1 | 10% |
| O=C1c2ccccc2-c2ncnc3c(N4CCOCC4)cc(N4CCOCC4)c1c23 | -2.88% |
| Cc1sc(NC(=S)NC(=O)c2cccs2)nc1-c1ccc(CC(C)C)cc1 | 13.2% |
| Cc1ccc(NC(=O)Nc2nnc(-c3ccncc3)s2)cc1 | -9.37% |
| S=c1[nH]nc(-c2cc(-c3ccccc3)n[nH]2)n1/N=C/c1c2ccccc2cc2ccccc12 | -9.93% |
| COc1ccc(-c2cn3ccc(C)cc3n2)cc1 | 95.5% (active) |
| O=C(/C=C/c1ccc2c(c1)OCCO2)c1ccc(O)cc1 | 76.9% (active) |
| Cc1cccc(Nc2ccccc2C(=O)NCc2ccco2)c1C | -4.58% |
| O=c1ccnc(Nc2ccc(Cl)cc2)[nH]1 | -3.3% |
| COc1cc(C#Cc2ccc3cc(CCCO)oc(=O)c3c2)cc(OC)c1 | 69.6% (active) |
| Cc1cc(=O)oc2c(C(=O)c3ccccc3)c(OCC(N)=O)ccc12 | 5.39% |
| O=C(NCC1CCCO1)c1cc2c(s1)CCCC2 (configuration not stated) | 0.761% |
| COc1ccccc1C(=O)Nc1ccc(NC(=O)c2ccco2)c(C)c1 | 42.6% |
| Fc1ccc2nc(N3CCCCC3)sc2c1 | 72.2% (active) |
| O=C(NCCOc1ccccc1F)Nc1ccc(Br)cc1 | -3.32% |
| O=C(Nc1nnc(C2CC2)s1)c1cc(Cl)sc1Cl | -4.61% |

| SMILES | inhibition |
| --- | --- |
| CNC(=O)c1sc(NCc2ccccc2OC)nc1C | 0.124% |
| CC(NC(=O)c1cc2cc(Cl)ccc2oc1=N)c1ccccc1 (configuration not stated) | -6.62% |
| Cc1ccc(OCc2nc3ccccc3n2C)cc1 | 51.5% (active) |
| CCOC(=O)N1CCN(C(=O)Cn2cnc3ccccc3c2=O)CC1 | -8.63% |
| CCC(=O)c1ccc(OCC(=O)OCC(=O)NC2CCCCCC2)cc1 | -0.587% |
| COc1ccccc1CCNC(=O)C1CCN(C(=O)/C=C/c2ccccc2)CC1 | -12.7% |
| O=C(Nc1sc2c(c1C(=O)O)CCC2)c1ccccc1F | 86.7% (active) |
| Clc1ccccc1SCc1nc2ccccc2[nH]1 | 14.7% |
| Cc1csc(SCC(=O)Nc2sccc2C#N)n1 | 92.7% (active) |
| Cc1[nH]n(C)c(=O)c1N=Nc1ccc(S(C)(=O)=O)cc1 | -4.34% |
| O=C(COC(=O)c1ccc(S(=O)(=O)Nc2ccccc2)cc1)NCC1CCCO1 (configuration not stated) | -2.95% |
| CCn1c(SCC(=O)NC2CC2)nnc1-c1ccccc1OC | -9.1% |
| COc1cc(/C=C(\C#N)c2nc3ccccc3[nH]2)ccc1O | 91.8% (active) |
| O=C(Nc1ccc(N2CCOCC2)cc1)c1ccc2c(c1)OCO2 | 12.3% |
| Cc1cnc(NC(=O)C2CCCC2)s1 | -0.598% |
| COc1ccc([N+](=O)[O-])cc1NC(=O)C(C)OC(=O)C1c2ccccc2Oc2ccccc21 (configuration not stated) | -5.39% |
| Cc1cc(=O)n2[nH]c(-c3cccc(Cl)c3)cc2n1 | -14% |
| CSc1ccc(/C=N\NC(=O)CC(=O)NC(C)C)cc1 | 5.31% |
| O=C(CSc1nccc(=O)[nH]1)Nc1ccc(N2CCOCC2)c(Cl)c1 | 2.95% |
| Cc1ccc(-c2nc3ccccc3[nH]2)cc1N | 87.1% (active) |
| CCCOc1ccc(CNC(=O)C2CCN(c3nn4c(=O)cc(C)nc4s3)CC2)cc1 | 7.56% |

| SMILES | inhibition |
| --- | --- |
| COc1ccc(OC)c(-c2csc(-c3cccs3)n2)c1 | -5.23% |
| CCOC(=O)C1(Cc2cccc(OC)c2)CCN(Cc2csc(C(C)=O)c2)CC1 | -11.2% |
| CC(C)(C)NC(=O)CN(Cc1cccs1)C(=O)CNS(=O)(=O)c1ccccc1 | 2.68% |
| NNC(=O)c1cnn(-c2ccccc2)c1C(F)(F)F | -1.96% |
| CCC(C)(C)NC(=O)C(c1ccc(O)cc1)N(Cc1ccco1)C(=O)CCC(=O)Nc1ccccn1 (configuration not stated) | -6.41% |
| O=C(CCCCCn1c(=S)[nH]c2ccsc2c1=O)NC1CCCCC1 | 0.315% |
| CCN1C(=NCc2ccc(OC)cc2)N[C@@H](CCc2ccccc2)[C@H](C(=O)NCc2ccc(OC)cc2)[C@H]1C | -2.38% |
| CCOc1ccccc1OCCCNCc1ccccc1 | -6.65% |
| O=C(Nc1ccc(C(=O)O)c(O)c1)c1ccccc1 | 76.3% (active) |
| COc1ccccc1N=C(C)C1=C(O)COC1=O | -4.5% |
| Clc1ccc(COn2c(-c3ccc(Cl)cc3Cl)nc3ncccc32)cc1 | 1.77% |
| O=C1CC(c2ccccc2)=NN1c1ccc([N+](=O)[O-])cc1 | 81.8% (active) |
| COc1ccc(C(=O)OCC(=O)c2cc(C)n(CC3CCCO3)c2C)cc1[N+](=O)[O-] (configuration not stated) | -17.7% |
| COc1ccccc1CNC(=O)CSc1nc(=O)n(Cc2ccncc2)c2c1CCC2 | -3.51% |
| O=C(/C=C/NNC(=O)c1cccc(Br)c1)c1ccccc1 | -1.09% |
| Cc1cc(C)c(C#N)c(SCS(=O)c2ccc(C(C)(C)C)cc2)n1 (configuration not stated) | -4.22% |
| CN(CCOc1ccccc1)Cc1nc2cc(Cl)ccc2c(=O)[nH]1 | 0.32% |
| O=C(CSC(=S)N1CCOCC1)c1ccccc1 | 59.3% (active) |
| COc1cc(/C=C(\C#N)c2nc3c(s2)CC(C)CC3)ccc1O (configuration not stated) | -4.73% |
| COC(=O)c1ccc(NCC(=O)N2CCCCCC2)cc1 | -5.06% |
